About 2,000 (36%) of roughly 5,500 compounds were called active. Not shown: some 18% with an inconclusive outcome. Cut-off read from the data, not from the text of the source: active = normalized growth mostly below about 0.91 (no sharp cut-off); inconclusive = no clear call, values can overlap the other calls; inactive = mostly above about 0.92. The list shows a part of the results.
Experiment: chemical genetic growth profiling, strain panel (AID 1159580);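 note: tested at 20 µM; growth read once vehicle control cultures reached saturation at 30 °C; 1 = growth at the plate median or of vehicle wells; lower values mean less growth of the strain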
Conditions: growth OD

Measured: normalized growth

NCCCC[C@H](N[C@@H](CCc1ccccc1)C(=O)O)C(=O)N1CCC[C@H]1C(=O)O
inactive: S. cerevisiae deletion strains, locus YKL009W, strain mrt4, active compounds read low 0.973 | S. cerevisiae deletion strains, locus YKL068W, active compounds read low 0.99 | S. cerevisiae deletion strains, locus YKL085W, strain MDH1 (second series), active compounds read low 0.993 | S. cerevisiae deletion strains, locus YKL085W, strain MDH1, active compounds read low 0.993 | S. cerevisiae deletion strains, locus YKL160W, strain elf1, active compounds read low 0.999 | S. cerevisiae deletion strains, locus YKL190W, strain CNB1, active compounds read low 0.981 | S. cerevisiae deletion strains, locus YKR001C, strain vps1, active compounds read low 1.01 | S. cerevisiae deletion strains, locus YKR026C, strain gcn3, active compounds read low 1.04 | S. cerevisiae deletion strains, locus YKR091W, strain srl3, active compounds read low 1.01 | S. cerevisiae deletion strains, locus YLL001W, strain dnm1, active compounds read low 1 | S. cerevisiae deletion strains, locus YLL026W, active compounds read low 0.994 | S. cerevisiae deletion strains, locus YLL041C, strain sdh2, active compounds read low 0.97 | S. cerevisiae deletion strains, locus YLR027C, strain aat2, active compounds read low 0.998 | S. cerevisiae deletion strains, locus YLR039C, strain RIC1, active compounds read low 0.985 | S. cerevisiae deletion strains, locus YLR058C, strain SHM2, active compounds read low 0.984 | S. cerevisiae deletion strains, locus YLR102C, strain apc9, active compounds read low 0.996 | S. cerevisiae deletion strains, locus YLR113W, strain HOG1, active compounds read low 1.01 | S. cerevisiae deletion strains, locus YLR221C, strain rsa3, active compounds read low 0.981 | S. cerevisiae deletion strains, locus YLR258W, strain gsy2, active compounds read low 1.01 | S. cerevisiae deletion strains, locus YLR262C, strain YPT6 (second series), active compounds read low 1.01 | S. cerevisiae deletion strains, locus YLR262C, strain YPT6, active compounds read low 0.94 | S. cerevisiae deletion strains, locus YLR268W, strain sec22, active compounds read low 1 | S. cerevisiae deletion strains, locus YLR320W, strain mms22, active compounds read low 1.03 | S. cerevisiae deletion strains, locus YLR330W, strain CHS5, active compounds read low 0.994 | S. cerevisiae deletion strains, locus YLR342W, strain FKS1 (second series), active compounds read low 1.05 | S. cerevisiae deletion strains, locus YLR342W, strain FKS1, active compounds read low 1 | S. cerevisiae deletion strains, locus YLR357W, strain rsc2, active compounds read low 1.04 | S. cerevisiae deletion strains, locus YLR370C, strain arc18, active compounds read low 0.971 | S. cerevisiae deletion strains, locus YLR371W, strain rom2, active compounds read low 1 | S. cerevisiae deletion strains, locus YLR384C, strain iki3, active compounds read low 0.978 | S. cerevisiae deletion strains, locus YLR418C, strain cdc73, active compounds read low 1 | S. cerevisiae deletion strains, locus YML016C, strain PPZ1, active compounds read low 0.992 | S. cerevisiae deletion strains, locus YML032C, strain rad52, active compounds read low 0.999 | S. cerevisiae deletion strains, locus YML120C, strain ndi1, active compounds read low 0.976 | S. cerevisiae deletion strains, locus YML124C, strain tub3, active compounds read low 0.995 | S. cerevisiae deletion strains, locus YMR058W, strain fet3, active compounds read low 1.02 | S. cerevisiae deletion strains, locus YMR078C, strain ctf18, active compounds read low 0.998 | S. cerevisiae deletion strains, locus YMR125W, strain sto1, active compounds read low 1.04 | S. cerevisiae deletion strains, locus YMR129W, active compounds read low 0.964 | S. cerevisiae deletion strains, locus YMR205C, strain PFK2, active compounds read low 0.984 | S. cerevisiae deletion strains, locus YMR223W, strain ubp8, active compounds read low 0.983 | S. cerevisiae deletion strains, locus YMR231W, strain pep5, active compounds read low 1.02 | S. cerevisiae deletion strains, locus YMR307W, strain GAS1, active compounds read low 1.05 | S. cerevisiae deletion strains, locus YNL067W, strain RPL9B, active compounds read low 0.964 | S. cerevisiae deletion strains, locus YNL071W, strain lat1, active compounds read low 1.02 | S. cerevisiae deletion strains, locus YNL128W, strain TEP1, active compounds read low 0.989 | S. cerevisiae deletion strains, locus YNL153C, strain GIM3, active compounds read low 0.955 | S. cerevisiae deletion strains, locus YNL183C, strain NPR1, active compounds read low 0.96 | S. cerevisiae deletion strains, locus YNL209W, strain ssb2, active compounds read low 1.01 | S. cerevisiae deletion strains, locus YNL233W, strain BNI4, active compounds read low 0.975 | S. cerevisiae deletion strains, locus YNL248C, strain rpa49, active compounds read low 1.01 | S. cerevisiae deletion strains, locus YNL250W, strain rad50, active compounds read low 0.982 | S. cerevisiae deletion strains, locus YNL271C, strain bni1, active compounds read low 0.997 | S. cerevisiae deletion strains, locus YNL298W, strain CLA4, active compounds read low 0.993 | S. cerevisiae deletion strains, locus YNL307C, strain MCK1, active compounds read low 1.01 | S. cerevisiae deletion strains, locus YNL322C, strain KRE1 (second series), active compounds read low 1.02 | S. cerevisiae deletion strains, locus YNL322C, strain KRE1, active compounds read low 0.993 | S. cerevisiae deletion strains, locus YNR049C, strain mso1, active compounds read low 0.964 | S. cerevisiae deletion strains, locus YNR052C, strain pop2, active compounds read low 1.01 | S. cerevisiae deletion strains, locus YOL006C, strain TOP1, active compounds read low 0.922 | S. cerevisiae deletion strains, locus YOL012C, strain htz1 1.17 | S. cerevisiae deletion strains, locus YOL147C, strain pex11, active compounds read low 0.988 | S. cerevisiae deletion strains, locus YOR001W, strain rrp6, active compounds read low 0.967 | S. cerevisiae deletion strains, locus YOR061W, strain CKA2, active compounds read low 0.956 | S. cerevisiae deletion strains, locus YOR069W, strain VPS5, active compounds read low 0.998 | S. cerevisiae deletion strains, locus YOR070C, strain gyp1, active compounds read low 0.941 | S. cerevisiae deletion strains, locus YOR080W, strain dia2, active compounds read low 0.992 | S. cerevisiae deletion strains, locus YOR083W, strain WHI5, active compounds read low 1.01 | S. cerevisiae deletion strains, locus YOR106W, strain vam3, active compounds read low 1 | S. cerevisiae deletion strains, locus YOR136W, strain idh2, active compounds read low 0.994 | S. cerevisiae deletion strains, locus YOR144C, strain elg1, active compounds read low 0.998 | S. cerevisiae deletion strains, locus YOR184W, strain ser1, active compounds read low 1 | S. cerevisiae deletion strains, locus YOR231W, strain MKK1, active compounds read low 1.04 | S. cerevisiae deletion strains, locus YOR265W, strain rbl2, active compounds read low 0.987 | S. cerevisiae deletion strains, locus YOR270C, strain vph1, active compounds read low 1.04 | S. cerevisiae deletion strains, locus YOR290C, strain snf2, active compounds read low 1.02 | S. cerevisiae deletion strains, locus YOR316C, strain cot1, active compounds read low 1 | S. cerevisiae deletion strains, locus YPL051W, strain arl3, active compounds read low 1.01 | S. cerevisiae deletion strains, locus YPL078C, strain atp4, active compounds read low 1.02 | S. cerevisiae deletion strains, locus YPL106C, strain sse1, active compounds read low 0.949 | S. cerevisiae deletion strains, locus YPL240C, strain hsp82, active compounds read low 0.986 | S. cerevisiae deletion strains, locus YPL256C, strain CLN2, active compounds read low 1.02 | S. cerevisiae deletion strains, locus YPR119W, strain clb2, active compounds read low 0.994 | S. cerevisiae deletion strains, locus YPR141C, strain kar3, active compounds read low 0.985 | S. cerevisiae deletion strains, locus YPR163C, strain tif3, active compounds read low 0.988 | S. cerevisiae deletion strains, locus YPR167C, strain met16, active compounds read low 0.999 | S. cerevisiae deletion strains, strain wtn01, active compounds read low 0.998 | S. cerevisiae strains, strain wild type, active compounds read low 0.982
